# Reference: PubChem BioAssay (NCATS)
# Several values for one entry are separate records, joined by “and”; a condition that tells them apart may be missing. Identical values can stand only once. Results filed as inconclusive are left out. Some compounds were tested as several samples or in several runs, with calls that do not always agree. Activity calls are given as the source filed them. Unless noted, calls follow the shape of the dose curve; as a rule, active = well fitted curve in either direction with a large enough effect (not every such curve was filed as active); inconclusive = small, poorly fitted or top-dose-only effect, or another doubt; inactive = flat fitted curve, though single readings scatter.
# Experiments:
# [1] = AP1 Signaling Pathway (AID 357); conditions: ME-180 AP-1-bla reporter, EGF-induced, beta-lactamase ratio, 5 h;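 also: ME-180 reporter cells stimulated with EGF at its EC50 level; % is scaled to controls: 0 for no effect and ±100 for the full control effect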
# In short: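 AP-1-bla ME-180 cells, Opti-MEM + 0.5% dialyzed FBS, plated overnight 37 °C. Cpd titration + EC50 EGF, 5 h 37 °C. CCF4 2.5 h RT; ex 405, em 460/530 ratio → %activity, AC50.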
# [2] = target: Cytochrome P450 1A2 (Homo sapiens) (UniProt P05177); test: p450-cyp1a2 (AID 410; calls by dose curve; also: potency is read from the fitted curve at half-maximal effect;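 as to activity change, negative = inhibition: -100% = full effect of reference inhibitor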)
# In short: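 Human CYP1A2 (20nM) demethylated Luciferin-ME at its Km (100uM) in 100mM KPO4. After 10 min compound preincubation, NADPH regeneration ran the reaction 60 min at room temperature. Luciferin was read by luminescence, normalized to 57 uM furafylline.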
# [3] = NFAT Signaling Pathway (AID 444); conditions: Jurkat NFAT-bla M1, carbachol, beta-lactamase ratio, 5 h;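 also: carbachol stimulus at about its EC50 of 1 µM final; % is scaled to controls: 0 for no effect and ±100 for the full control effect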
# In short: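 Jurkat cells with NFAT-driven β-lactamase reporter and co-expressed M1 receptor, stimulated with carbachol (final 1 uM, ~EC50), compound titration, 5 h at 37 °C. CCF4 loaded 1 h at RT; 460/530 nm ratio gave %activity and AC50.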
# [4] = Stat Signaling Pathway (AID 446); conditions: ME-180 SIE beta-lactamase reporter, IL-6 stimulated, 5 h;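 also: ME-180 cervical cancer cells given 40 pM IL-6 alongside compound; SIE-controlled beta-lactamase reporter measured as 460/530 nm FRET emission ratio; % is scaled to controls: 0 for no effect and ±100 for the full control effect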
# In short: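 ME-180 SIE-bla cells; overnight plating; cpd + IL-6 40 pM, 5 h, 37 C; LiveBLAzer 2.5 h RT; 460/530 nm emission ratio. Normalized to 300 pM IL-6 and 125 nM JAK inhibitor controls.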
# [5] = target: Glucocorticoid receptor (Homo sapiens) (UniProt P04150); test: GR-GFP Redistribution (AID 450;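 active = compounds whose dose series gives a full or clear partial fitted curve of increased nuclear translocation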; also: potency is read from the fitted curve at half-maximal effect); conditions: U2OS GR-GFP nuclear translocation, laser cytometry, 2 h
# [6] = target: Glucocorticoid receptor (Homo sapiens) (UniProt P04150); test: GR-EFC Redistribution (AID 451; calls by dose curve; also: potency is read from the fitted curve at half-maximal effect); conditions: CHO-K1 GR-EFC translocation, beta-gal luminescence, 2 h
# In short: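 CHO-K1 cells expressing nuclear EA and GR-ED fragments of b-gal; compounds titrated up to 46 uM final, 2 h at 37 C. GR nuclear translocation read as complemented b-gal luminescence after 1 h RT detection.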
# [7] = target: Mitogen-activated protein kinase 10 (Mus musculus) (UniProt Q61831); test: JNK3 AlphaScreen Assay (AID 530);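 also: kinase came from lysate of stimulated human HepG2 cells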; also: potency is read from the fitted curve at half-maximal effect
# In short: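 qHTS format: compounds tested as titrations against IL-1beta/TNF-alpha-activated HepG2 lysate JNK3 with biotin-GST-cJun substrate and 10 uM ATP at room temperature. Loss of anti-phospho-cJun AlphaScreen signal indicates inhibition.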
# [8] = target: 3',5'-cyclic-AMP phosphodiesterase 4B (Homo sapiens) (UniProt Q07343); test: qHTS Assay for Inhibitors of PDE-IV (AID 607; active = well fitted activation curve with a large enough effect in the main read-out, with a control signal flat, not every such curve was filed as active; also: % of control where 0% means no effect)
# In short: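 ACTOne HEK293 cells carry a modified cAMP-gated CNG channel and express endogenous PDE4; plated 1000 cells/well, compounds up to 22.9 uM final. Membrane-potential dye fluorescence (ex 535/em 590) was read; parental cells received 10 uM forskolin + 100 uM RO 20-1724.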
# [9] = qHTS Assay for Lipid Storage Modulators (AID 1519; calls by dose curve); conditions: Drosophila S3 cells, BODIPY lipid droplet/cell ratio, laser cytometry, cells loaded with oleic acid; for activity change, negative = inhibition: at 25.7 µM (top of the series)
# In short: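 Cells seeded at 5,000 per well were treated with compounds over a concentration series and loaded with oleic acid (400 uM, as added). Lipid droplet fluorescence (488 nm excitation, 500-530 nm channel) was read by laser-scanning cytometry and normalized to 20 uM Triacsin C.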
# [10] = target: ATP-dependent 6-phosphofructokinase (Trypanosoma brucei brucei) (UniProt O15648); test: qHTS Assay to Find Inhibitors of T. brucei phosphofructokinase: hit validation (AID 492961; active = well fitted curve in the direction sought with a large enough effect; an effect the other way counts as inactive or inconclusive;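 also: luminescence reports ADP formed as PFK phosphorylates fructose-6-phosphate with ATP; % is scaled to controls: 0 for no effect and ±100 for the full control effect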)
# In short: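 Inhibition of parasite PFK is measured as reduced ADP formation, quantified via luciferase after ATP depletion. Assay used 0.1 mM ATP, 0.5 mM F6P, 1.25 nM enzyme, 45 min incubation.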
# [11] = target: Ubiquitin carboxyl-terminal hydrolase 1 (Homo sapiens) (UniProt O94782); test: Inhibitors of USP1/UAF1: Pilot qHTS (AID 504865; active = well fitted curve in the direction sought with a large enough effect; an effect the other way counts as inactive or inconclusive;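 also: rhodamine fluorescence freed from ubiquitin-rhodamine substrate followed over time; top concentration of the series differs between compounds; % is scaled to controls: 0 for no effect and ±100 for the full control effect; nearly all actives have a fitted effect of over 35% in size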)
# In short: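 1nM USP1/UAF1 + cpd, 15 min RT; start w/ Ub-Rho 150nM final; kinetic FL 480/540 nm, 6 reads q60 s. Buffer 50mM HEPES pH 7.8, 0.5mM EDTA, 1mM TCEP, 0.01% Tween-20, 0.1 mg/ml BSA.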
# [12] = target: Luciferin 4-monooxygenase (Photinus pyralis) (UniProt P08659); test: Biochemical firefly luciferase enzyme assay for NPC (AID 624030; active = well fitted curve in the direction sought with a large enough effect; an effect the other way counts as inactive or inconclusive;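 also: purified P. pyralis luciferase at 10 nM with luciferin and ATP substrate; 0% = DMSO and -100% = full luciferase inhibition by PTC124 control; nearly all actives have a fitted effect of over 70% in size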)
# In short: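 Purified P. pyralis luciferase at 10 nM in 50 mM Tris Acetate (final), luminescence read within 5 minutes of enzyme addition to compounds. Activity normalised to PTC124 versus DMSO; concentration-response curves classed by r2, magnitude and activity.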
# [13] = qHTS profiling for inhibitors of Plasmodium falciparum proliferation (AID 504749; active = well fitted curve in the direction sought with a large enough effect; an effect the other way counts as inactive or inconclusive;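 also: 0% = DMSO vehicle and full inhibition = artemisinin control; nearly all actives have a fitted effect of over 60% in size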); conditions: P. falciparum in erythrocytes, SYBR Green DNA, 72 h, at 12.8 µM (top of the series)
# In short: (§1)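 Readout was DNA-dye fluorescence from lysed cultures, ex 485/em 535 nm. Parasitized red cells had grown 72 h with compound; data scaled between 0.29 uM artemisinin and DMSO wells and corrected using vehicle-only plates.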
# AS120 = test: as above; conditions: P. falciparum in erythrocytes, SYBR Green DNA, 72 h; series mostly up to 28.7 µM
# In short: as §1
# CP250 = test: as above; conditions: P. falciparum in erythrocytes, SYBR Green DNA, 72 h; series mostly up to 12.8 µM
# In short: as §1
# [14] = target: Pyruvate kinase (Leishmania mexicana) (UniProt Q27686); test: qHTS Validation Assay for Inhibitors of Leishmania Mexicana Pyruvate Kinase (AID 945; active = well fitted curve in the direction sought with a large enough effect; an effect the other way counts as inactive or inconclusive;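 also: 0% = DMSO only neutral control wells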)
# In short: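 Pyruvate kinase activity of E451W LmPYK (0.2 nM) was followed as ATP output after 1 h at room temperature with 0.5 mM PEP and 0.1 mM ADP, detected by PKLight luminescence.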
# [15] = target: Alpha-galactosidase A (Homo sapiens) (UniProt P06280); test: Counterscreen for Glucocerebrosidase Inhibitors: qHTS Assay for Human alpha-Galactosidase at pH 4.5 (AID 992; active = well fitted curve in the direction sought with a large enough effect; an effect the other way counts as inactive or inconclusive; also: 0% is about no effect)
# In short: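 Enzyme at 2 nM final was combined with compound (0.7 nM to 77 uM) and 80 uM 4-methylumbelliferyl alpha-D-galactopyranoside in 50 mM citric acid, 0.005% Tween-20, pH 4.5. After 20 min at room temperature, fluorescence was read (Ex 365/Em 440 nm); AC50 came from Hill fits.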
# [16] = target: alpha-glucosidase (Oryza sativa, rice) (UniProt Q653V4); test: Counterscreen for Glucocerebrosidase Inhibitors: qHTS Assay for Rice alpha-Glucosidase at pH 5.0 (AID 997; active = well fitted curve in the direction sought with a large enough effect; an effect the other way counts as inactive or inconclusive;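 also: 0% = full activity with enzyme and -100% = basal without enzyme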)
# In short: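 Rice alpha-glucosidase (4 nM final) with 400 uM 4-methylumbelliferyl-alpha-D-glucopyranoside in citrate buffer pH 5.0, 20 min at room temperature, stopped at pH 10; fluorescence 365/440 nm, compounds 0.7 nM–77 uM, AC50 from Hill fits.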
# [17] = target: Pyruvate kinase PKM (Homo sapiens) (UniProt P14618); test: qHTS Assay for Activators of Human Muscle Pyruvate Kinase (AID 954; active = well fitted curve in the direction sought with a large enough effect, not every such curve was filed as active;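 also: 0% = uninhibited enzyme and -100% = no enzyme or full thiadiazolimine inhibition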)
# In short: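 Luminescence from a luciferase ATP-detection/stop reagent reported PKM2 activity. Reactions contained 0.1 nM purified human enzyme, 0.5 mM PEP, 0.1 mM ADP and 7 mM MgCl2 at pH 7.2, run 1 h at RT.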
# [18] = at 7.69 µM (top of the series) unless noted
# [19] = measured here: cell count channel max response
# [20] = measured here: lipid channel max response
# Sequence of Cytochrome P450 1A2 (Homo sapiens) (P05177 whole entry, looked up): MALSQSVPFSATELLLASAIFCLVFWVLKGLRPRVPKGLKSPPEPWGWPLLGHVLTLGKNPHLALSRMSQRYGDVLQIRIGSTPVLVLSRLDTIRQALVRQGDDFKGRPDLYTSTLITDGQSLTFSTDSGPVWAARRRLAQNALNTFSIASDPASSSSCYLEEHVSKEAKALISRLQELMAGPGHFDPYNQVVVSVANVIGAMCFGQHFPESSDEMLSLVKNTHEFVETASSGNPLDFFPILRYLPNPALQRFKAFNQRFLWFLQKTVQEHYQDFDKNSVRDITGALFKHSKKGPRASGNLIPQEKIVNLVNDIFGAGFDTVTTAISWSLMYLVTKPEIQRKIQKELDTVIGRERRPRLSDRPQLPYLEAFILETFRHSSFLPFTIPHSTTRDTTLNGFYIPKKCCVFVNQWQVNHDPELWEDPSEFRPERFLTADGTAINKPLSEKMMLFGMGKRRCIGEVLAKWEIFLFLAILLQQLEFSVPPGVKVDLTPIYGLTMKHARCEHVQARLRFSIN
# Sequence of Ubiquitin carboxyl-terminal hydrolase 1 (Homo sapiens) (O94782 whole entry, looked up): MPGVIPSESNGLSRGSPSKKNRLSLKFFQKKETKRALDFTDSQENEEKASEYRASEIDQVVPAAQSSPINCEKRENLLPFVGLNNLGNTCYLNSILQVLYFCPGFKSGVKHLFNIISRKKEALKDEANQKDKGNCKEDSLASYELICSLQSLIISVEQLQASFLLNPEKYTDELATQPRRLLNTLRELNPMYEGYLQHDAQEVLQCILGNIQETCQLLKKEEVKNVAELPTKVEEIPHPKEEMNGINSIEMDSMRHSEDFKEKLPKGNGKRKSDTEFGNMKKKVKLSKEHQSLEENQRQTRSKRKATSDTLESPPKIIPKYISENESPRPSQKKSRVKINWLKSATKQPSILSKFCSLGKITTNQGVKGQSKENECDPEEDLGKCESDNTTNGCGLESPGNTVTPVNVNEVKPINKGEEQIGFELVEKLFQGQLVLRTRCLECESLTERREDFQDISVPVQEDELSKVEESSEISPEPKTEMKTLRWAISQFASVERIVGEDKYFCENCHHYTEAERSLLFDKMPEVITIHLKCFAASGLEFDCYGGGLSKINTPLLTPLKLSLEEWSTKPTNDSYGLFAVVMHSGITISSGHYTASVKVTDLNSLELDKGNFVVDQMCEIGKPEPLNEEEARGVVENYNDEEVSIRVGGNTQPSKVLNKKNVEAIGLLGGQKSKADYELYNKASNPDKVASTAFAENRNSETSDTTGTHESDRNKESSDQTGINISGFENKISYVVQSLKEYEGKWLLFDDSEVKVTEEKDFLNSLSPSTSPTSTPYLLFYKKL
# Sequence of 3',5'-cyclic-AMP phosphodiesterase 4B (Homo sapiens) (Q07343 whole entry, looked up): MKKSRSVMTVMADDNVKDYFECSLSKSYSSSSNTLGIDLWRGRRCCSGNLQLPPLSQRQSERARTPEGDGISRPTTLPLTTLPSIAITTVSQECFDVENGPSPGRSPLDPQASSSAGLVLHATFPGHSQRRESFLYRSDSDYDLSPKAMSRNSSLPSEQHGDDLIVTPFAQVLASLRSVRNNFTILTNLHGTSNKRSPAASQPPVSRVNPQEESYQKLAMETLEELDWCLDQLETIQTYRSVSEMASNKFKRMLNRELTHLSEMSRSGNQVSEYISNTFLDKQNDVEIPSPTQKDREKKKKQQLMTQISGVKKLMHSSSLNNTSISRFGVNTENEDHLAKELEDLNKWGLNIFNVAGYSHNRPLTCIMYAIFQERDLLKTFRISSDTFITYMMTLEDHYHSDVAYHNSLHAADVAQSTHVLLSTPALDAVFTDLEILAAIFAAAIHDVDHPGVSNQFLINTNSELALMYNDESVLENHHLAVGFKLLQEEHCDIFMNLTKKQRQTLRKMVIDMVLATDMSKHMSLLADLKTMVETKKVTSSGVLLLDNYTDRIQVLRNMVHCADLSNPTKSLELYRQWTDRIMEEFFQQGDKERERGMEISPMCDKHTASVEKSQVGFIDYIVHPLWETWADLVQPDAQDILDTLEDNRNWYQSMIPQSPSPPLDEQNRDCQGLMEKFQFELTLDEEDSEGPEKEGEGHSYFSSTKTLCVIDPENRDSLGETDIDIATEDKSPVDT
# Sequence of Glucocorticoid receptor (Homo sapiens) (P04150 whole entry, looked up, the tested form may be a part): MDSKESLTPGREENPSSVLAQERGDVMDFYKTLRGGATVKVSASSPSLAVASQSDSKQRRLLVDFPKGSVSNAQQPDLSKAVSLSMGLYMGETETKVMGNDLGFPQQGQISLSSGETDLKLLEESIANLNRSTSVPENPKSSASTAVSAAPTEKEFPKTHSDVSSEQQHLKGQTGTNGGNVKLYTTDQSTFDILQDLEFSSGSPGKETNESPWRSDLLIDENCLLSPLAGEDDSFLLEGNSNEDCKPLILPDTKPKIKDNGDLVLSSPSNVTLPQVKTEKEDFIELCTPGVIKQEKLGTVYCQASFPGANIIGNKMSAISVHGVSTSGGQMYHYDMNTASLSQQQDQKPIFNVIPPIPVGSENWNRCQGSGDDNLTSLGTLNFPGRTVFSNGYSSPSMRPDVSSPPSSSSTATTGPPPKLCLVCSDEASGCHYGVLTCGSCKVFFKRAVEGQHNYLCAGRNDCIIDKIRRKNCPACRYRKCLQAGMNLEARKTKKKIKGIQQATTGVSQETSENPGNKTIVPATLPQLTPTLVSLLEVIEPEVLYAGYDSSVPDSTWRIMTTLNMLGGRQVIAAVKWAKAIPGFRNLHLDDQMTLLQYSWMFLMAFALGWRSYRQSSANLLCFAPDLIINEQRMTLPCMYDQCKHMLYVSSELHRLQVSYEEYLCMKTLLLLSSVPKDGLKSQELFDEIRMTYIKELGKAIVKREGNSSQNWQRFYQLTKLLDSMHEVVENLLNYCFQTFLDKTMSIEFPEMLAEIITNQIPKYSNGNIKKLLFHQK
# Sequence of Pyruvate kinase (Leishmania mexicana) (Q27686 2-499 E452W): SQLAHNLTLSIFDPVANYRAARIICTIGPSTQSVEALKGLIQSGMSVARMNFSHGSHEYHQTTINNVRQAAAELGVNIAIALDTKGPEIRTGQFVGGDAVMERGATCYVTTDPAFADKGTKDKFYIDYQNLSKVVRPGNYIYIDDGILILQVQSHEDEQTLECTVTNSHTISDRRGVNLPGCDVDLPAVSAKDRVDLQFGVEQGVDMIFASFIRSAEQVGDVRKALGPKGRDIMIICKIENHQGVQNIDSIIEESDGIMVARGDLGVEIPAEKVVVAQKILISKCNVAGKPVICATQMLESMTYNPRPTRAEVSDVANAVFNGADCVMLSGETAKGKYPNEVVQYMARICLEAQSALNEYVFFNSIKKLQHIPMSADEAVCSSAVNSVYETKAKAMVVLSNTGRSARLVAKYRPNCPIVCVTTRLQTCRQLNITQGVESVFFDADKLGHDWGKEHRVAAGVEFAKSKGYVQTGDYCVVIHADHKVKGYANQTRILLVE
# Sequence of Alpha-galactosidase A (Homo sapiens) (P06280 whole entry, looked up): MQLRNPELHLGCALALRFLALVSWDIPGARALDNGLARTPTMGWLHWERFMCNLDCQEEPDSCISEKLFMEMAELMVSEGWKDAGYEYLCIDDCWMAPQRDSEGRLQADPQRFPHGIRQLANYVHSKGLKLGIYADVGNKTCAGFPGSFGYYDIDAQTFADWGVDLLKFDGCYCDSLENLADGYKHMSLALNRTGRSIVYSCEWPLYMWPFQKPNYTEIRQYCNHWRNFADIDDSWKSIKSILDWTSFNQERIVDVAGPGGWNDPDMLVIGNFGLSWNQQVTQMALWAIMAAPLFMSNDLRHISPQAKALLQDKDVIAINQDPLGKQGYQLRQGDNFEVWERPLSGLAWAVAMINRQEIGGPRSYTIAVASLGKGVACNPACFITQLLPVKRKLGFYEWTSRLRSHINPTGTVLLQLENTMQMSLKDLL
# Sequence of Luciferin 4-monooxygenase (Photinus pyralis) (P08659 whole entry, looked up): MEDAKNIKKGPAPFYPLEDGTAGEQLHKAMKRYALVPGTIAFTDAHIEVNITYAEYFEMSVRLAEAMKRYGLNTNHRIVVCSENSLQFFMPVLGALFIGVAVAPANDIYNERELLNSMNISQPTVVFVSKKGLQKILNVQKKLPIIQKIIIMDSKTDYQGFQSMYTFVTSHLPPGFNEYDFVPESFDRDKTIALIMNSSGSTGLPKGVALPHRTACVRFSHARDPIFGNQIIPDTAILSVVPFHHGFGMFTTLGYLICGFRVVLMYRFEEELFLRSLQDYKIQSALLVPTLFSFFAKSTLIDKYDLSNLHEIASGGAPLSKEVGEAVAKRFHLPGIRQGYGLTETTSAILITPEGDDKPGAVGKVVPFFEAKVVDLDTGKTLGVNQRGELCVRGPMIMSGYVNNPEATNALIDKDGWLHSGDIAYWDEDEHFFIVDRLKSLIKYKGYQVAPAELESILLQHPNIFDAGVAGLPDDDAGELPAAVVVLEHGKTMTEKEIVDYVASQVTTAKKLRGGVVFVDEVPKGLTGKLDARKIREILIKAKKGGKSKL
# Sequence of Pyruvate kinase PKM (Homo sapiens) (P14618 whole entry, looked up): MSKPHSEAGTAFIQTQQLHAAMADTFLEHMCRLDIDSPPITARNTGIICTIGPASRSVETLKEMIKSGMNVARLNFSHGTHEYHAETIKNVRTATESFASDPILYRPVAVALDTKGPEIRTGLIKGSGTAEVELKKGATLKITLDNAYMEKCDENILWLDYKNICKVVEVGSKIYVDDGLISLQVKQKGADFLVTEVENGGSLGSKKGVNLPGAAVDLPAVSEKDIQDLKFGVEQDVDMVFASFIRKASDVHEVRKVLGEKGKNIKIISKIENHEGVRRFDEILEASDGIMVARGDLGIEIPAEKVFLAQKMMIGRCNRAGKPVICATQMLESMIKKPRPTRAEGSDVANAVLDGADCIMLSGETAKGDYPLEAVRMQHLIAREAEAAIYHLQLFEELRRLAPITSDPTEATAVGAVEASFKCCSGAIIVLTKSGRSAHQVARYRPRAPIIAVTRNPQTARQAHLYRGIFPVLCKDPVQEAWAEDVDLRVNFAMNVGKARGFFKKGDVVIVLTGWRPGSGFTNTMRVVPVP
smiles,measurement,setting,value
CN(N=O)C(=O)N[C@H]1[C@@H](O)[C@H](O)[C@H](CO)O[C@@H]1O,"activity change, negative = inhibition",[1]; [18],22% [at 17.2 µM] (inactive)
same,Potency,[2],inactive
same,"activity change, negative = inhibition",[3]; [18],5.2% [at 17.2 µM] (inactive)
same,"activity, negative = inhibition",[4]; [18],-4.53% [at 17.2 µM] (inactive)
same,Potency,[5],> 20.6 µM (inactive)
same,Potency,[6],> 20.6 µM (inactive)
same,Potency,[7],inactive
same,Potency,[8],inactive
same,"activity change, negative = inhibition",[9],-1.88% (inactive)
same,max response,[9]; [19],-12.1%
same,max response,[9]; [20],-12.9%
same,outcome,[10],inactive
same,Potency,[11],inactive
same,outcome,[12],inactive
same,"activity, negative = inhibition",[13]; parasite line A,2.49% (inactive)
same,"activity, negative = inhibition",[13]; parasite line B,8.62% (inactive)
same,Potency,AS120,inactive
same,Potency,CP250,inactive
CN1CCc2cccc3c2[C@@H]1Cc1ccc(O)c(O)c1-3,"activity change, negative = inhibition",[1]; at 17.2 µM (top of the series),-20.2% (inactive)
same,"activity change, negative = inhibition",[1]; at 38 µM (top of the series),-26.6% (inactive)
same,"activity change, negative = inhibition",[3]; at 17.2 µM (top of the series),-6.25% (inactive)
same,"activity change, negative = inhibition",[3]; at 38 µM (top of the series),-15.4% (inactive)
same,"activity, negative = inhibition",[4]; at 17.2 µM (top of the series),1.07% (inactive)
same,"activity, negative = inhibition",[4]; at 38 µM (top of the series),-10.2% (inactive)
same,Potency,[5],> 46 µM (inactive) and > 20.6 µM (inactive)
same,Potency,[6],> 46 µM (inactive) and > 20.6 µM (inactive)
same,Potency,[7],inactive and 15.8 µM (active)
same,Potency,[8],inactive
same,outcome,[14],inactive
same,outcome,[15],inactive
same,outcome,[16],inactive
same,"activity change, negative = inhibition",[9],2.32% (inactive)
same,max response,[9]; [19],2.96%
same,max response,[9]; [20],6.43%
same,Potency,[11],inactive
CN1Cc2c(N)cccc2[C@H](c2ccccc2)C1,"activity change, negative = inhibition",[1]; at 17.2 µM (top of the series),-6.53% (inactive)
same,"activity change, negative = inhibition",[1]; at 38 µM (top of the series),-7.55% (inactive)
same,Potency,[2],31.6 µM (active) and 6.31 µM (active)
same,"activity change, negative = inhibition",[3]; at 17.2 µM (top of the series),-6.69% (inactive)
same,"activity change, negative = inhibition",[3]; at 38 µM (top of the series),-5.66% (inactive)
same,Potency,[5],> 46 µM (inactive) and > 20.6 µM (inactive)
same,Potency,[6],> 46 µM (inactive) and > 20.6 µM (inactive)
same,Potency,[7],inactive
same,Potency,[8],inactive
same,outcome,[14],inactive
same,outcome,[17],inactive
same,outcome,[15],inactive
same,outcome,[16],inactive
same,"activity change, negative = inhibition",[9],1.09% (inactive)
same,max response,[9]; [19],-0.662%
same,max response,[9]; [20],0.613%
same,Potency,[11],inactive
